Molecules are shown by their SMILES. This is part of a sample that, as a whole, favours compounds with a hit. Of some 83,000 tested, about 20% had one in any assay.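 In brief: 96-well plates, 48 h treatment, single concentration, percent growth endpoint.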 A number with no mark means an inactive call. The source made the active and inactive calls. The calls were made as follows: active = growth percent below 10; inactive = the rest.

Test in all cases: NCI-60 one-dose screen, 48 h (100 = growth as untreated, 0 = no growth, -100 = all killed)
In one experiment the test system is HCT-15 colon. The following applies: 10 µM unless noted.
The next experiment relates to HT29 colon. The settings on record: 10 µM unless noted.
In a further experiment the test system is SNB-75 CNS. The settings on record: 10 µM unless noted.
The next experiment has as its system SNB-19 CNS. The settings on record: 10 µM unless noted.
The next experiment relates to U251 CNS. The settings on record: 10 µM unless noted.
The subject of a further experiment is PC-3 prostate. The settings on record: 10 µM unless noted.
In the next experiment the test system is SK-MEL-5 melanoma. The settings on record: 10 µM unless noted.
The subject of a further experiment is UACC-62 melanoma. The following applies: 10 µM unless noted.
The test system of the next experiment is LOX IMVI melanoma. The settings on record: 10 µM unless noted.
Another experiment deals with SK-MEL-28 melanoma. The settings on record: 10 µM unless noted.
The test system of a further experiment is SK-MEL-2 melanoma. The following applies: 10 µM unless noted.
A further experiment concerns EKVX NSCLC. The following applies: 10 µM unless noted.
The next experiment has as its system SN12C renal. The settings on record: 10 µM unless noted.
In the next experiment the test system is UO-31 renal. The settings on record: 10 µM unless noted.
The test system of a further experiment is TK-10 renal. The following applies: 10 µM unless noted.
A further experiment relates to ACHN renal. The following applies: 10 µM unless noted.
The next experiment has as its system CAKI-1 renal. The settings on record: 10 µM.
A further experiment deals with CCRF-CEM leukemia. The settings on record: 10 µM unless noted.
Another experiment relates to MOLT-4 leukemia. The settings on record: 10 µM unless noted.
In another experiment the test system is A498 renal. The following applies: 10 µM unless noted.

As to `COc1cc(-c2noc(C[C@@H](NC(=O)OCc3ccccc3)C(C)C)n2)cc(OC)c1OC`, the growth in the experiment with HCT-15 colon is 97.4%; in the experiment on HT29 colon, 104%; in the experiment on SNB-75 CNS, 76.3%; with SNB-19 CNS it was 89.6%; with U251 CNS it was 98.4%; in the experiment on PC-3 prostate it was 97%. Moreover, the growth is 99.3% with SK-MEL-5 melanoma; 88.4% with UACC-62 melanoma; 101% with LOX IMVI melanoma; 100% in the experiment on SK-MEL-28 melanoma; 99.3% with SK-MEL-2 melanoma; 96.9% with EKVX NSCLC. Moreover, the growth with SN12C renal was 90.1%; in the experiment with UO-31 renal, 89.8%; in the experiment with TK-10 renal, 96.1%; with ACHN renal it was 102%; with CAKI-1 renal it was 100%; with CCRF-CEM leukemia, 99.9%. Besides, the growth with MOLT-4 leukemia was 93.9%.

For the compound `O=C(O)CNS(=O)(=O)c1ccc(Oc2ccc(S(=O)(=O)NCC(=O)O)cc2)cc1`, the growth in the experiment with HCT-15 colon is 102%; with HT29 colon, 99.3%; in the experiment with SNB-75 CNS, 66.6%; in the experiment with SNB-19 CNS, 98.1%; in the experiment with U251 CNS, 99.3%; in the experiment with PC-3 prostate, 98.6%. Moreover, the growth is 101% in the experiment with SK-MEL-5 melanoma; 99% in the experiment on UACC-62 melanoma; 99.8% in the experiment on LOX IMVI melanoma; 101% with SK-MEL-28 melanoma; 104% in the experiment on SK-MEL-2 melanoma; 96.9% with EKVX NSCLC. The growth is 93.5% in the experiment with SN12C renal; 91.4% in the experiment on UO-31 renal; 101% with TK-10 renal; 98.9% with ACHN renal; 91.4% with CAKI-1 renal; 69.9% with A498 renal. The growth in the experiment with CCRF-CEM leukemia is 100%; with MOLT-4 leukemia, 95.7%.

Regarding `CCOP(=O)(OCC)OC[C@]12CCC(C)(C)C[C@H]1C1=CC[C@@H]3[C@@]4(C)C/C(=C\c5cccnc5)[C@H](OP(=O)(OCC)OCC)C(C)(C)[C@@H]4CC[C@@]3(C)[C@]1(C)CC2`, the growth in the experiment on HCT-15 colon was 14.4%; in the experiment with HT29 colon it was 12%; in the experiment on SNB-75 CNS, 80.2%; in the experiment with SNB-19 CNS, 40%; with U251 CNS, 14.7%; in the experiment on PC-3 prostate, 15.6%. Also, the growth is -61.3% (active) in the experiment on SK-MEL-5 melanoma; 25.5% in the experiment on UACC-62 melanoma; 22% with LOX IMVI melanoma; 34.5% in the experiment with SK-MEL-28 melanoma; 45.1% in the experiment on SK-MEL-2 melanoma; 29.9% in the experiment with EKVX NSCLC. The growth in the experiment with SN12C renal was 29.3%; in the experiment with UO-31 renal it was 29.9%; in the experiment on TK-10 renal, 37.3%; in the experiment with ACHN renal, 27.8%; in the experiment with CAKI-1 renal it was 31%; in the experiment on CCRF-CEM leukemia, 25.3%. Moreover, in the experiment on MOLT-4 leukemia, the growth was 9.52% (active).

On to `O=C(COc1ccc(C2SCC(=O)N2c2ccccc2)cc1)c1ccccc1` (stereo not drawn), for which the growth is 97.2% in the experiment with HCT-15 colon; 105% in the experiment on HT29 colon; 87.5% in the experiment on SNB-75 CNS; 99.4% with SNB-19 CNS; 95.8% in the experiment with U251 CNS; 80.5% in the experiment on PC-3 prostate. Besides, the growth with SK-MEL-5 melanoma is 94.4%; in the experiment on UACC-62 melanoma it was 68.6%; in the experiment with LOX IMVI melanoma it was 93.3%; in the experiment with SK-MEL-28 melanoma, 105%; with SK-MEL-2 melanoma, 103%; in the experiment on EKVX NSCLC it was 81.2%. Besides, the growth is 92.3% with SN12C renal; 78.5% in the experiment on UO-31 renal; 124% in the experiment on TK-10 renal; 92.5% in the experiment with ACHN renal; 79.2% in the experiment on CAKI-1 renal; 98.9% with CCRF-CEM leukemia. The growth with MOLT-4 leukemia is 88.8%.

For the compound `Oc1ccccc1/C=N/Nc1nc(N/N=C/c2ccccc2O)nc(N2CCOCC2)n1`, the growth in the experiment with HCT-15 colon is 3.87% (active); in the experiment on HT29 colon it was 34.2%; in the experiment with SNB-75 CNS, -4.09% (active); with SNB-19 CNS, 41.7%; with U251 CNS, 22%; in the experiment on PC-3 prostate, 24.1%. The growth is 65.8% in the experiment with SK-MEL-5 melanoma; 88.8% in the experiment on UACC-62 melanoma; 4.04% (active) with LOX IMVI melanoma; 28% in the experiment on SK-MEL-28 melanoma; 72% in the experiment with SK-MEL-2 melanoma; 22.2% in the experiment on EKVX NSCLC. For the same compound, the growth with SN12C renal was 27.2%; in the experiment with UO-31 renal, 19.8%; with TK-10 renal, 47.9%; in the experiment on ACHN renal, 28.1%; in the experiment with CAKI-1 renal, 4.56% (active); in the experiment on CCRF-CEM leukemia, 42.3%. Further, the growth with MOLT-4 leukemia is 45.1%.

As to `COc1ccc2c(c1)c(-c1nnc(N)nc1-c1cn(C)c3ccccc13)cn2C`, the growth in the experiment on HCT-15 colon is 87%; in the experiment with HT29 colon it was 96%; with SNB-75 CNS, 42.9%; in the experiment with SNB-19 CNS, 93.2%; in the experiment with U251 CNS it was 102%; with PC-3 prostate, 88.8%. The growth with SK-MEL-5 melanoma is 97.8%; in the experiment with UACC-62 melanoma, 79%; in the experiment with LOX IMVI melanoma it was 90.8%; in the experiment on SK-MEL-28 melanoma, 97.3%; in the experiment with SK-MEL-2 melanoma it was 95.2%; in the experiment with EKVX NSCLC, 92.7%. The growth in the experiment on SN12C renal was 93.2%; in the experiment with UO-31 renal, 70.8%; in the experiment on TK-10 renal, 94.1%; in the experiment with ACHN renal, 94.5%; in the experiment on CAKI-1 renal it was 75.7%; in the experiment with CCRF-CEM leukemia it was 93.9%. Moreover, in the experiment with MOLT-4 leukemia, the growth was 94.4%.

On to `COc1ccc(Cn2cc3c(c2-c2cc(OC)c(OC)c(OC)c2)CCCc2cnoc2-3)cc1N`, for which the growth was 26.8% in the experiment on HCT-15 colon; 14.6% with HT29 colon; -14.5% (active) in the experiment with SNB-75 CNS; 28.7% in the experiment with SNB-19 CNS; 32.6% with U251 CNS; 35.5% in the experiment on PC-3 prostate. Besides, the growth in the experiment with SK-MEL-5 melanoma was 23.1%; in the experiment on UACC-62 melanoma it was 41.5%; in the experiment with LOX IMVI melanoma, 45.1%; with SK-MEL-28 melanoma it was 65.9%; with SK-MEL-2 melanoma, 55.4%; with EKVX NSCLC, 46.6%. The growth is 40.5% with SN12C renal; 38.2% in the experiment with UO-31 renal; 78.9% with TK-10 renal; 40.1% in the experiment on ACHN renal; 31.5% with CAKI-1 renal; 15.5% with CCRF-CEM leukemia. Also, the growth in the experiment with MOLT-4 leukemia is 17.4%.

Consider `COc1ccc(CN2C(=O)/C(=C/c3nc(CO)cs3)SC2=S)cc1`, for which the growth with HCT-15 colon is 64.2%; in the experiment on HT29 colon it was 107%; in the experiment with SNB-75 CNS, 91.7%; in the experiment on SNB-19 CNS, 93.8%; in the experiment on U251 CNS, 94%; with PC-3 prostate it was 86.5%. The growth is 97.9% in the experiment on SK-MEL-5 melanoma; 73.4% with UACC-62 melanoma; 42.8% in the experiment with LOX IMVI melanoma; 107% in the experiment with SK-MEL-28 melanoma; 98.2% in the experiment on SK-MEL-2 melanoma; 100% in the experiment with EKVX NSCLC. In addition, the growth was 93% with SN12C renal; 67% with UO-31 renal; 65.6% with TK-10 renal; 99.6% in the experiment on ACHN renal; 77% in the experiment with CAKI-1 renal; 61.1% with CCRF-CEM leukemia. Further, the growth in the experiment with MOLT-4 leukemia is 76.7%.

Source of the values: PubChem BioAssay (NCI).
